# Legend:
# Experiment in all cases: SPOT peptide array binding signal intensity (averaged, normalized) (arbitrary units (background-subtracted, floor 0; scale differs between SH3 domains)); higher = stronger binding of the SH3 domain to the peptide
# AgAbp1 = molecular target: AgAbp1
# Experimental: (§1)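 GST-tagged SH3 domains from S. cerevisiae (Sc), A. gossypii (Ag), C. albicans (Ca) and S. pombe (Sp) were incubated at 10 ug/ml overnight at 4 C on cellulose SPOT membranes carrying 292 synthetic 15-mer peptides mined from the S. cerevisiae proteome (cysteines replaced by serines). Binding was detected with anti-GST antibody, HRP secondary and chemiluminescence, quantified with Genespotter, and reported as normalized spot intensities averaged over biological replicates.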
# AgBbc1 = molecular target: AgBbc1
# Experimental: as §1
# AgBem1-D1 = molecular target: AgBem1-D1
# Experimental: as §1
# AgBzz1-D1 = molecular target: AgBzz1-D1
# Experimental: as §1
# AgBzz1-D2 = molecular target: AgBzz1-D2
# Experimental: as §1
# AgCyk3 = molecular target: AgCyk3
# Experimental: as §1
# AgFus1 = molecular target: AgFus1
# Experimental: as §1
# AgHof1 = molecular target: AgHof1
# Experimental: as §1
# AgHse1 = molecular target: AgHse1
# Experimental: as §1
# AgLsb1 = molecular target: AgLsb1
# Experimental: as §1
# AgLsb4 = molecular target: AgLsb4
# Experimental: as §1
# AgMyo5 = molecular target: AgMyo5
# Experimental: as §1
# AgNbp2 = molecular target: AgNbp2
# Experimental: as §1
# AgRvs167 = molecular target: AgRvs167
# Experimental: as §1
# AgSho1 = molecular target: AgSho1
# Experimental: as §1
# AgSla1-D1-D2 = molecular target: AgSla1-D1-D2
# Experimental: as §1
# AgSla1-D3 = molecular target: AgSla1-D3
# Experimental: as §1
# CaAbp1-D1 = molecular target: CaAbp1-D1
# Experimental: as §1
# CaAbp1-D2 = molecular target: CaAbp1-D2
# Experimental: as §1
# CaBbc1 = molecular target: CaBbc1
# Experimental: as §1
# CaBem1-D1 = molecular target: CaBem1-D1
# Experimental: as §1
# CaBzz1-D1 = molecular target: CaBzz1-D1
# Experimental: as §1
# CaBzz1-D2 = molecular target: CaBzz1-D2
# Experimental: as §1
# CaCyk3 = molecular target: CaCyk3
# Experimental: as §1
# CaFus1 = molecular target: CaFus1
# Experimental: as §1
# CaHof1 = molecular target: CaHof1
# Experimental: as §1
# CaHse1 = molecular target: CaHse1
# Experimental: as §1
# CaLsb1 = molecular target: CaLsb1
# Experimental: as §1
# CaLsb4 = molecular target: CaLsb4
# Experimental: as §1
# CaMyo5 = molecular target: CaMyo5
# Experimental: as §1
# CaNbp2 = molecular target: CaNbp2
# Experimental: as §1
# CaRvs167 = molecular target: CaRvs167
# Experimental: as §1
# CaRvs167-3 = molecular target: CaRvs167-3
# Experimental: as §1
# CaSho1 = molecular target: CaSho1
# Experimental: as §1
# CaSla1-D1-D2 = molecular target: CaSla1-D1-D2
# Experimental: as §1
# CaSla1-D3 = molecular target: CaSla1-D3
# Experimental: as §1
# ScAbp1 = molecular target: ScAbp1
# Experimental: as §1
# ScBbc1 = molecular target: ScBbc1
# Experimental: as §1
# ScBem1-D1 = molecular target: ScBem1-D1
# Experimental: as §1
# ScBzz1-D1 = molecular target: ScBzz1-D1
# Experimental: as §1
# ScBzz1-D2 = molecular target: ScBzz1-D2
# Experimental: as §1
# ScCyk3 = molecular target: ScCyk3
# Experimental: as §1
# ScFus1 = molecular target: ScFus1
# Experimental: as §1
# ScHof1 = molecular target: ScHof1
# Experimental: as §1
# ScHse1 = molecular target: ScHse1
# Experimental: as §1
# ScLsb1 = molecular target: ScLsb1
# Experimental: as §1
# ScLsb2 = molecular target: ScLsb2
# Experimental: as §1
# ScLsb3 = molecular target: ScLsb3
# Experimental: as §1
# ScLsb4 = molecular target: ScLsb4
# Experimental: as §1
# ScMyo3 = molecular target: ScMyo3
# Experimental: as §1
# ScMyo5 = molecular target: ScMyo5
# Experimental: as §1
# ScNbp2 = molecular target: ScNbp2
# Experimental: as §1
# ScPex13 = molecular target: ScPex13
# Experimental: as §1
# ScRvs167 = molecular target: ScRvs167
# Experimental: as §1
# ScSho1 = molecular target: ScSho1
# Experimental: as §1
# ScSla1-D1-D2 = molecular target: ScSla1-D1-D2
# Experimental: as §1
# ScSla1-D3 = molecular target: ScSla1-D3
# Experimental: as §1
# SpAbp1-D1 = molecular target: SpAbp1-D1
# Experimental: as §1
# SpBbc1 = molecular target: SpBbc1
# Experimental: as §1
# SpBzz1-D1 = molecular target: SpBzz1-D1
# Experimental: as §1
# SpBzz1-D2 = molecular target: SpBzz1-D2
# Experimental: as §1
# SpCyk3 = molecular target: SpCyk3
# Experimental: as §1
# SpHof1 = molecular target: SpHof1
# Experimental: as §1
# SpHof1-2 = molecular target: SpHof1-2
# Experimental: as §1
# SpHof1-3 = molecular target: SpHof1-3
# Experimental: as §1
# SpHse1 = molecular target: SpHse1
# Experimental: as §1
# SpLsb1 = molecular target: SpLsb1
# Experimental: as §1
# SpLsb4 = molecular target: SpLsb4
# Experimental: as §1
# SpMyo1 = molecular target: SpMyo1
# Experimental: as §1
# SpNbp2 = molecular target: SpNbp2
# Experimental: as §1
# SpPex13 = molecular target: SpPex13
# Experimental: as §1
# SpRvs167 = molecular target: SpRvs167
# Experimental: as §1
# SpSla1-D1-D2 = molecular target: SpSla1-D1-D2
# Experimental: as §1
# SpSla1-D3 = molecular target: SpSla1-D3
# Experimental: as §1
binder,measurement,setting,value
NNNKMRPHLPPLSSG,SPOT peptide array binding signal intensity,AgAbp1,47.5
same,SPOT peptide array binding signal intensity,AgBbc1,1.5
same,SPOT peptide array binding signal intensity,AgBem1-D1,288
same,SPOT peptide array binding signal intensity,AgBzz1-D1,12
same,SPOT peptide array binding signal intensity,AgBzz1-D2,9
same,SPOT peptide array binding signal intensity,AgCyk3,≤ 0
same,SPOT peptide array binding signal intensity,AgFus1,386
same,SPOT peptide array binding signal intensity,AgHof1,291
same,SPOT peptide array binding signal intensity,AgHse1,932
same,SPOT peptide array binding signal intensity,AgLsb1,1.25
same,SPOT peptide array binding signal intensity,AgLsb4,34.5
same,SPOT peptide array binding signal intensity,AgMyo5,≤ 0
same,SPOT peptide array binding signal intensity,AgNbp2,513
same,SPOT peptide array binding signal intensity,AgRvs167,3.5
same,SPOT peptide array binding signal intensity,AgSho1,559
same,SPOT peptide array binding signal intensity,AgSla1-D1-D2,≤ 0
same,SPOT peptide array binding signal intensity,AgSla1-D3,0.5
same,SPOT peptide array binding signal intensity,CaAbp1-D1,613
same,SPOT peptide array binding signal intensity,CaAbp1-D2,330
same,SPOT peptide array binding signal intensity,CaBbc1,55.9
same,SPOT peptide array binding signal intensity,CaBem1-D1,264
same,SPOT peptide array binding signal intensity,CaBzz1-D1,85.8
same,SPOT peptide array binding signal intensity,CaBzz1-D2,49.8
same,SPOT peptide array binding signal intensity,CaCyk3,4
same,SPOT peptide array binding signal intensity,CaFus1,1790
same,SPOT peptide array binding signal intensity,CaHof1,≤ 0
same,SPOT peptide array binding signal intensity,CaHse1,487
same,SPOT peptide array binding signal intensity,CaLsb1,3.75
same,SPOT peptide array binding signal intensity,CaLsb4,728
same,SPOT peptide array binding signal intensity,CaMyo5,36.2
same,SPOT peptide array binding signal intensity,CaNbp2,1410
same,SPOT peptide array binding signal intensity,CaRvs167,53.7
same,SPOT peptide array binding signal intensity,CaRvs167-3,4
same,SPOT peptide array binding signal intensity,CaSho1,1520
same,SPOT peptide array binding signal intensity,CaSla1-D1-D2,396
same,SPOT peptide array binding signal intensity,CaSla1-D3,109
same,SPOT peptide array binding signal intensity,ScAbp1,256
same,SPOT peptide array binding signal intensity,ScBbc1,≤ 0
same,SPOT peptide array binding signal intensity,ScBem1-D1,≤ 0
same,SPOT peptide array binding signal intensity,ScBzz1-D1,≤ 0
same,SPOT peptide array binding signal intensity,ScBzz1-D2,≤ 0
same,SPOT peptide array binding signal intensity,ScCyk3,2.25
same,SPOT peptide array binding signal intensity,ScFus1,424
same,SPOT peptide array binding signal intensity,ScHof1,267
same,SPOT peptide array binding signal intensity,ScHse1,1820
same,SPOT peptide array binding signal intensity,ScLsb1,27.2
same,SPOT peptide array binding signal intensity,ScLsb2,0.5
same,SPOT peptide array binding signal intensity,ScLsb3,357
same,SPOT peptide array binding signal intensity,ScLsb4,163
same,SPOT peptide array binding signal intensity,ScMyo3,10.5
same,SPOT peptide array binding signal intensity,ScMyo5,2
same,SPOT peptide array binding signal intensity,ScNbp2,710
same,SPOT peptide array binding signal intensity,ScPex13,116
same,SPOT peptide array binding signal intensity,ScRvs167,55.6
same,SPOT peptide array binding signal intensity,ScSho1,1410
same,SPOT peptide array binding signal intensity,ScSla1-D1-D2,156
same,SPOT peptide array binding signal intensity,ScSla1-D3,224
same,SPOT peptide array binding signal intensity,SpAbp1-D1,323
same,SPOT peptide array binding signal intensity,SpBbc1,1
same,SPOT peptide array binding signal intensity,SpBzz1-D1,354
same,SPOT peptide array binding signal intensity,SpBzz1-D2,6.38
same,SPOT peptide array binding signal intensity,SpCyk3,1.75
same,SPOT peptide array binding signal intensity,SpHof1,9.5
same,SPOT peptide array binding signal intensity,SpHof1-2,78.8
same,SPOT peptide array binding signal intensity,SpHof1-3,552
same,SPOT peptide array binding signal intensity,SpHse1,1170
same,SPOT peptide array binding signal intensity,SpLsb1,3.38
same,SPOT peptide array binding signal intensity,SpLsb4,904
same,SPOT peptide array binding signal intensity,SpMyo1,28.1
same,SPOT peptide array binding signal intensity,SpNbp2,460
same,SPOT peptide array binding signal intensity,SpPex13,92.5
same,SPOT peptide array binding signal intensity,SpRvs167,119
same,SPOT peptide array binding signal intensity,SpSla1-D1-D2,≤ 0
same,SPOT peptide array binding signal intensity,SpSla1-D3,64.5
